Test results as given in PubChem BioAssay (NCI).
Compounds without any hit were thinned out: in the full panel of roughly 83,000, 20% have a hit.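 Single-dose data. Exposure time 48 hours. Values below 10 considered active.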 Activity calls are given as the source filed them.

Legend:
Experiment in all cases: NCI-60 one-dose screen, 48 h (100 = growth as untreated, 0 = no growth, -100 = all killed)
Conditions in all cases: 10 µM unless noted
DU-145 prostate = system: DU-145 prostate
K-562 leukemia = system: K-562 leukemia
MALME-3M melanoma = system: MALME-3M melanoma
MDA-MB-231 breast = system: MDA-MB-231 breast
RXF 393 renal = system: RXF 393 renal
SF-268 CNS = system: SF-268 CNS
SF-295 CNS = system: SF-295 CNS
SF-539 CNS = system: SF-539 CNS
UACC-257 melanoma = system: UACC-257 melanoma
M14 melanoma = system: M14 melanoma

Measured: growth

CCCCC[C@@H]1C/C=C(\C)[C@@H](O)C(C)(C)C(=O)[C@@H](C)/C=C(\C)[C@@H]2C[C@H](O)C[C@](O)(CC(=O)O1)O2
active: UACC-257 melanoma 1.3%
inactive: DU-145 prostate 41.3% | K-562 leukemia 13.6% | MALME-3M melanoma 34.9% | MDA-MB-231 breast 83.4% | RXF 393 renal 68% | SF-268 CNS 43.1% | SF-295 CNS 11% | SF-539 CNS 73.8% | M14 melanoma 49.6%

COc1ccc(NC(=O)NN2C(=O)c3ccccc3N(C)C2c2ccc(OC)cc2)cc1 (stereo not given)
inactive: DU-145 prostate 107% | K-562 leukemia 95.6% | MALME-3M melanoma 95% | MDA-MB-231 breast 98.9% | RXF 393 renal 112% | SF-268 CNS 107% | SF-295 CNS 101% | SF-539 CNS 100% | UACC-257 melanoma 103% | M14 melanoma 70.3%

Cc1nn(-c2ccccc2)c2nc(C)n(CC(=O)N/N=C/c3ccccc3O)c(=O)c12
active: UACC-257 melanoma 2.59% | M14 melanoma 2.09%
inactive: DU-145 prostate 48.9% | K-562 leukemia 18.4% | MALME-3M melanoma 47.4% | MDA-MB-231 breast 34.2% | RXF 393 renal 25.9% | SF-268 CNS 47.6% | SF-295 CNS 23.6% | SF-539 CNS 21.8%

C=CCn1c(O)c(N=Nc2nc(-c3cc4ccccc4oc3=O)cs2)c2ccccc21
active: MDA-MB-231 breast -24.9% | RXF 393 renal -4.94%
inactive: DU-145 prostate 74.1% | K-562 leukemia 107% | MALME-3M melanoma 104% | SF-268 CNS 42.1% | SF-295 CNS 54.6% | SF-539 CNS 83.7% | UACC-257 melanoma 101% | M14 melanoma 70.9%

COc1ccc(-c2nnc3c(/C=C/c4ccc(Br)cc4)nc4ccccc4n23)cc1
inactive: DU-145 prostate 53.6% | K-562 leukemia 10.6% | MDA-MB-231 breast 81.9% | SF-268 CNS 87.4% | SF-295 CNS 87.4% | SF-539 CNS 23.8% | UACC-257 melanoma 70.9%
active: MALME-3M melanoma -39.4% | RXF 393 renal -2.19% | M14 melanoma -19.8%

Cc1ccccc1NC(=O)c1cccc(NC(=O)CCl)c1
inactive: DU-145 prostate 69.4% | K-562 leukemia 28.1% | MALME-3M melanoma 79.6% | MDA-MB-231 breast 49.7% | RXF 393 renal 49.7% | SF-268 CNS 60.1% | SF-295 CNS 38.4% | SF-539 CNS 51.3% | UACC-257 melanoma 47.5% | M14 melanoma 50.5%

O=C(c1ccc(O)cc1)C1[C@H](c2ccc(Cl)cc2)[C@@H](c2ccccc2)NC12C(=O)Nc1ccc(Br)cc12 (stereo not given in full)
active: K-562 leukemia -41.7% | MALME-3M melanoma -49% | MDA-MB-231 breast -79.4% | RXF 393 renal -85.9% | SF-268 CNS 3.93% | SF-295 CNS -60.8% | SF-539 CNS -37.5% | M14 melanoma -56.8%
inactive: DU-145 prostate 13.4% | UACC-257 melanoma 65.9%

Cn1ncc2c(N)nc(Oc3ccccc3-c3ccccc3)nc21
inactive: DU-145 prostate 73.1% | MALME-3M melanoma 25.7% | MDA-MB-231 breast 43% | RXF 393 renal 25% | SF-268 CNS 55.6% | SF-295 CNS 27.2% | SF-539 CNS 25.9% | UACC-257 melanoma 63.5% | M14 melanoma 13.6%
active: K-562 leukemia 6.56%

Cc1ccc(S(=O)(=O)N(CCn2ccnc2[N+](=O)[O-])CCn2ccnc2[N+](=O)[O-])cc1
inactive: DU-145 prostate 106% | K-562 leukemia 95.7% | MALME-3M melanoma 111% | MDA-MB-231 breast 104% | RXF 393 renal 84.3% | SF-268 CNS 111% | SF-295 CNS 109% | SF-539 CNS 97.6% | UACC-257 melanoma 108% | M14 melanoma 97.6%

CCCn1c(NC(=O)c2cccc(C(N)=O)c2)nc2ccc(CN3CCCCC3)cc21
active: M14 melanoma -6.41%
inactive: DU-145 prostate 87.1% | K-562 leukemia 85.8% | MALME-3M melanoma 92.4% | MDA-MB-231 breast 126% | RXF 393 renal 46.4% | SF-268 CNS 107% | SF-295 CNS 106% | SF-539 CNS 106% | UACC-257 melanoma 121%

NS(=O)(=O)c1ccc(Nc2nc(N/N=C/c3cc(Br)c(O)c(Br)c3)nc(Nc3ccccc3)n2)cc1
inactive: DU-145 prostate 50.6% | K-562 leukemia 14.3% | MALME-3M melanoma 42% | RXF 393 renal 54% | SF-268 CNS 21% | SF-295 CNS 43.8% | UACC-257 melanoma 97.4% | M14 melanoma 59.4%
active: MDA-MB-231 breast -0.169% | SF-539 CNS -25.8%

COc1ccc(-c2cc(-c3cc(C(C)C)c(O)cc3C)nn2-c2ccc(S(N)(=O)=O)cc2)cc1
active: SF-539 CNS -28%
inactive: DU-145 prostate 16.2% | K-562 leukemia 13.6% | MALME-3M melanoma 60.1% | MDA-MB-231 breast 27.9% | RXF 393 renal 26.7% | SF-268 CNS 47.2% | SF-295 CNS 19.8% | UACC-257 melanoma 60.5% | M14 melanoma 42.8%

Fc1ccc(Nc2nnc(-c3c[nH]c4ccccc34)o2)cc1
inactive: DU-145 prostate 98% | K-562 leukemia 66.9% | MALME-3M melanoma 80.8% | MDA-MB-231 breast 60.8% | RXF 393 renal 93.9% | SF-268 CNS 73.1% | SF-295 CNS 84.1% | SF-539 CNS 71.2% | UACC-257 melanoma 92.7% | M14 melanoma 102%

CC1CCc2c(sc3nc(SCC(=O)c4cccc(Br)c4)n(-c4ccccc4)c(=O)c23)C1 (stereo not given)
inactive: DU-145 prostate 20.3% | K-562 leukemia 43.3% | MALME-3M melanoma 97.5% | MDA-MB-231 breast 32.3% | RXF 393 renal 90.9% | SF-268 CNS 64.9% | SF-295 CNS 47.2% | SF-539 CNS 18.3% | UACC-257 melanoma 91.1% | M14 melanoma 55.4%

Cc1nc2sccn2c1-c1nnc(SCc2ccccc2)o1
inactive: DU-145 prostate 96.6% | K-562 leukemia 75.8% | MALME-3M melanoma 106% | MDA-MB-231 breast 98.6% | RXF 393 renal 78.9% | SF-268 CNS 105% | SF-295 CNS 82.5% | SF-539 CNS 93.4% | UACC-257 melanoma 94% | M14 melanoma 96.7%

COc1c(F)ccc(C(=O)Nc2ccc3nc(NC(=O)C4CCCN(S(=O)(=O)c5ccc(C(C)(C)C)cc5)C4)sc3c2)c1F (stereo not given)
inactive: DU-145 prostate 79.5% | K-562 leukemia 26.5% | MALME-3M melanoma 77.3% | MDA-MB-231 breast 47% | RXF 393 renal 14.9% | SF-268 CNS 68.5% | SF-295 CNS 78.3% | SF-539 CNS 74% | UACC-257 melanoma 69.3% | M14 melanoma 87.6%

O=C(Nc1ccc(-c2ccc3c(c2)NC(=O)/C3=C\c2ccc[nH]2)cc1)Nc1ccc(Cl)c(Cl)c1
inactive: DU-145 prostate 54.3% | K-562 leukemia 39% | MALME-3M melanoma 68.7% | MDA-MB-231 breast 71.5% | SF-268 CNS 48.9% | SF-295 CNS 23.3% | UACC-257 melanoma 76% | M14 melanoma 59.3%
active: RXF 393 renal -1.35% | SF-539 CNS -48.9%

N/C(=N\c1nc2ccccc2s1)NC(=O)Nc1ccccc1F
inactive: K-562 leukemia 13.1% | MALME-3M melanoma 33.3% | MDA-MB-231 breast 19.9% | SF-268 CNS 47.2% | UACC-257 melanoma 84.5% | M14 melanoma 31.1%
active: DU-145 prostate 9.55% | RXF 393 renal -1.57% | SF-295 CNS 2.32% | SF-539 CNS -40.1%

Cc1ccc2nc(NC(=O)Nc3cccc(Cl)c3)sc2c1
inactive: DU-145 prostate 118% | K-562 leukemia 90.3% | MALME-3M melanoma 93.5% | MDA-MB-231 breast 92% | RXF 393 renal 121% | SF-268 CNS 118% | SF-295 CNS 98.8% | SF-539 CNS 102% | UACC-257 melanoma 111% | M14 melanoma 97.6%

C[C@@H](Nc1c(C#N)cnc2ccc(-c3cnc4[nH]ncc4c3)cc12)c1ccccc1
active: MALME-3M melanoma -2.53% | MDA-MB-231 breast 9.96% | RXF 393 renal -15.1% | SF-295 CNS -0.0923% | SF-539 CNS 7.78%
inactive: DU-145 prostate 12.3% | K-562 leukemia 22.4% | SF-268 CNS 25.7% | UACC-257 melanoma 32.5% | M14 melanoma 29.9%

CN1C(=O)/C(=C\C(=O)c2cc3ccccc3oc2=O)c2ccccc21
inactive: DU-145 prostate 71.1% | K-562 leukemia 25.6% | MALME-3M melanoma 43.2% | MDA-MB-231 breast 58.7% | RXF 393 renal 30.5% | SF-268 CNS 77.4% | SF-295 CNS 97.3% | SF-539 CNS 54% | UACC-257 melanoma 91.9% | M14 melanoma 58.7%

COc1ccc(-n2c(NC(=O)N3CCN(C)CC3)c(C#N)c3ccccc32)cc1
active: RXF 393 renal -9.29%
inactive: DU-145 prostate 41.2% | K-562 leukemia 58.6% | MALME-3M melanoma 38.5% | MDA-MB-231 breast 29.6% | SF-268 CNS 29.1% | SF-295 CNS 47.1% | SF-539 CNS 14.3% | UACC-257 melanoma 60.3% | M14 melanoma 54.4%

Fc1cccc(CNc2nc(SCCN3CCOCC3)nc3c2cnn3CC(Cl)c2ccc(Br)cc2)c1 (stereo not given)
active: K-562 leukemia -4.59% | MALME-3M melanoma -19.6% | MDA-MB-231 breast 6.57% | SF-295 CNS -10.5%
inactive: DU-145 prostate 49.9% | RXF 393 renal 29.5% | SF-268 CNS 35% | SF-539 CNS 10.8% | UACC-257 melanoma 20.1% | M14 melanoma 28%

COc1ccc2[nH]c(O)c(N=NC(=O)c3ccc4nc(-c5ccc(Cl)cc5)[nH]c4c3)c2c1
inactive: DU-145 prostate 65.6% | K-562 leukemia 41.8% | MALME-3M melanoma 33.4% | MDA-MB-231 breast 23.9% | RXF 393 renal 43.4% | SF-268 CNS 27.3% | SF-295 CNS 103% | SF-539 CNS 67.6% | UACC-257 melanoma 100% | M14 melanoma 59.4%

S=C(NCCc1ccccc1)Nc1ccc(OCc2nc3ccc(Cl)cc3[nH]2)cc1
active: MDA-MB-231 breast 9.6% | RXF 393 renal -12.6%
inactive: DU-145 prostate 37.3% | K-562 leukemia 10.1% | MALME-3M melanoma 56.5% | SF-268 CNS 52.8% | SF-295 CNS 60.4% | SF-539 CNS 17.8% | UACC-257 melanoma 74.1% | M14 melanoma 46.7%

O=C1NC(=S)/C(=C/c2cn(-c3ccccc3)nc2-c2ccccc2)S1
active: RXF 393 renal 9.95% | UACC-257 melanoma 6.05%
inactive: DU-145 prostate 34.4% | K-562 leukemia 22.2% | MALME-3M melanoma 10.4% | MDA-MB-231 breast 39.5% | SF-268 CNS 36.4% | SF-295 CNS 17% | SF-539 CNS 22.5% | M14 melanoma 25%
